Source: PubChem BioAssay
Inconclusive results are not listed. Activity calls are given as the source filed them.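 How the source made its calls, unless noted: active means normalized viability below 100% at a tested concentration; inactive means the rest.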

Tests used:
[1] = growth inhibition of DIPG glioma cells, dose response, cell-based, SU-DIPG-XVII, MIPE5.0, CellTiter-Glo, qHTS (AID 1347060; cut-off not given, nearly all actives have AC50 up to about 26 µM;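 on AC50: cells exposed to compound for 48 hours before viability readout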); details: SU-DIPG-XVII viability, CellTiter-Glo ATP luminescence
[2] = growth inhibition of DIPG glioma cells, dose response, cell-based, SU-DIPG-IV, MIPE4.0, CellTiter-Glo, qHTS (AID 1347063; cut-off not given, nearly all actives have AC50 up to about 30 µM;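 further: compound exposure lasted 48 hours before the viability readout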); details: SU-DIPG-IV viability, CellTiter-Glo ATP luminescence
[3] = growth inhibition of DIPG glioma cells, dose response, cell-based, SU-DIPG-XIII, MIPE5.0, CellTiter-Glo, qHTS (AID 1347064; cut-off not given, nearly all actives have AC50 up to about 23 µM;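 on AC50: cells exposed to compound for 48 hours before the viability read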); details: SU-DIPG-XIII viability, CellTiter-Glo ATP luminescence
[4] = viability loss in pontine glioma line – cell-based, SU-DIPG-XXV, MIPE5.0, CellTiter-Glo, qHTS, dose response (AID 1347065; cut-off not given, nearly all actives have AC50 up to about 26 µM;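 further: cells exposed to compound for 48 hours before ATP readout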); details: CellTiter-Glo ATP luminescence
[5] = SU-DIPG-VI glioma cell viability, MIPE4.0 library, CellTiter-Glo luminescence, qHTS (AID 1347066; cut-off not given, nearly all actives have AC50 up to about 30 µM;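 further: cells exposed to compound for 48 hours before readout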); details: CellTiter-Glo ATP luminescence
[6] = JHH-DIPG-1 glioma cell viability, MIPE5.0 library, CellTiter-Glo luminescence, qHTS (AID 1347067; cut-off not given, nearly all actives have AC50 up to about 26 µM;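 further: cells exposed to compound for 48 hours before readout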); details: JHH-DIPG-1 glioma viability, CellTiter-Glo ATP luminescence
[7] = SU-DIPG-XXV glioma cell viability, MIPE5.0 library, qHTS (AID 1347068; cut-off not given, nearly all actives have IC50 up to about 30 µM;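 on IC50: cells exposed to compound for 48 hours before viability readout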)
[8] = sensitizers of A549 cells to miR-34 induction, primary screen, imaging, A549 dox-inducible miR-34, nuclei and caspase counts (AID 1347080;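 active means compounds whose cell count with miR-34 switched on is under 0.7 times the count with it off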); details: A549 miR-34 inducible, Hoechst nuclei count, 48 h
[9] = modifiers of HSF1 nuclear foci, imaging, Selleck Cancer Library (AID 1347162; in the data active means plate-normalised HSF1 focus index below about 0.46); details: human cells, at 10 µM; SSMD: measured here: HSF1 foci SSMD mean; cell count: measured here: cell number; plate-normalised HSF1 focus index: stronger effect = lower value
[10] = survival rescue of mitochondrial mutant cells in low glucose, primary screen, MELAS cybrids, Rieske KO mouse fibroblasts, CellTiter-Glo (AID 1508586;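 active means mean z-score across replicates of 1.96 or higher in either the MELAS or the Rieske mutant cell line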;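 further: z relative to plate mean and SD of compound and empty wells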)
[11] = ovarian cancer cell viability with rucaparib, profiling panel, oncology-focused library, rucaparib conditional (AID 1508598); details: patient-derived ovarian cancer cells, CellTiter-Glo viability, 144 h, stronger effect = lower value
[12] = stronger effect = lower value, cell number ratio, induced over uninduced
[13] = measured here: relative caspase fold change +Dox/-Dox
[14] = measured here: total cells with miR-34 induction, stronger effect = lower value
[15] = measured here: total cells without miR-34 induction
[16] = MELAS cybrid survival, CellTiter-Glo 48 h, stronger effect = higher value
[17] = Rieske KO mouse fibroblast survival, CellTiter-Glo 72 h
[18] = at 0.000305 µM, OCI-C5x cells, with rucaparib 10 µM, 100% = cells with rucaparib alone
[19] = at 0.000305 µM, OCI-C5x cells, without rucaparib
[20] = at 0.000305 µM, OCI-P5x cells, with rucaparib 20 µM, 100% = cells with rucaparib alone
[21] = at 0.000305 µM, OCI-P5x cells, without rucaparib
[22] = at 0.00122 µM, OCI-C5x cells, with rucaparib 10 µM, 100% = cells with rucaparib alone
[23] = at 0.00122 µM, OCI-C5x cells, without rucaparib
[24] = at 0.00122 µM, OCI-P5x cells, with rucaparib 20 µM, 100% = cells with rucaparib alone
[25] = at 0.00122 µM, OCI-P5x cells, without rucaparib
[26] = at 0.00488 µM, OCI-C5x cells, with rucaparib 10 µM, 100% = cells with rucaparib alone
[27] = at 0.00488 µM, OCI-C5x cells, without rucaparib
[28] = at 0.00488 µM, OCI-P5x cells, with rucaparib 20 µM, 100% = cells with rucaparib alone
[29] = at 0.00488 µM, OCI-P5x cells, without rucaparib
[30] = at 0.0195 µM, OCI-C5x cells, with rucaparib 10 µM, 100% = cells with rucaparib alone
[31] = at 0.0195 µM, OCI-C5x cells, without rucaparib
[32] = at 0.0195 µM, OCI-P5x cells, with rucaparib 20 µM, 100% = cells with rucaparib alone
[33] = at 0.0195 µM, OCI-P5x cells, without rucaparib
[34] = at 0.0781 µM, OCI-C5x cells, with rucaparib 10 µM, 100% = cells with rucaparib alone
[35] = at 0.0781 µM, OCI-C5x cells, without rucaparib
[36] = at 0.0781 µM, OCI-P5x cells, with rucaparib 20 µM, 100% = cells with rucaparib alone
[37] = at 0.0781 µM, OCI-P5x cells, without rucaparib
[38] = at 0.313 µM, OCI-C5x cells, with rucaparib 10 µM, 100% = cells with rucaparib alone
[39] = at 0.313 µM, OCI-C5x cells, without rucaparib
[40] = at 0.313 µM, OCI-P5x cells, with rucaparib 20 µM, 100% = cells with rucaparib alone
[41] = at 0.313 µM, OCI-P5x cells, without rucaparib
[42] = at 1.25 µM, OCI-C5x cells, with rucaparib 10 µM, 100% = cells with rucaparib alone
[43] = at 1.25 µM, OCI-C5x cells, without rucaparib
[44] = at 1.25 µM, OCI-P5x cells, with rucaparib 20 µM, 100% = cells with rucaparib alone
[45] = at 1.25 µM, OCI-P5x cells, without rucaparib
[46] = at 5 µM, OCI-C5x cells, with rucaparib 10 µM, 100% = cells with rucaparib alone
[47] = at 5 µM, OCI-C5x cells, without rucaparib
[48] = at 5 µM, OCI-P5x cells, with rucaparib 20 µM, 100% = cells with rucaparib alone
[49] = at 5 µM, OCI-P5x cells, without rucaparib

COC(=O)c1ccc2c(C(=Nc3ccc(N(C)C(=O)CN4CCN(C)CC4)cc3)c3ccccc3)c(O)[nH]c2c1
2.23: SSMD [9]
inactive: outcome [5] | fold change [8, 12] 0.909 | plate-normalised HSF1 focus index [9] 1.08 | z-score [10, 16] -0.457 | viability [11, 18] 119% | viability [11, 19] 127% | viability [11, 20] 103% | viability [11, 21] 111% | viability [11, 22] 107% | viability [11, 23] 128% | viability [11, 25] 102% | viability [11, 26] 114% | viability [11, 27] 118% | viability [11, 29] 104% | viability [11, 30] 120% | viability [11, 31] 115% | viability [11, 34] 116% | viability [11, 35] 116% | viability [11, 38] 128% | viability [11, 39] 118% | viability [11, 42] 124% | viability [11, 43] 116% | viability [11, 46] 124% | viability [11, 47] 118%
active: AC50 [1] 1.48 µM | AC50 [2] 9.35 µM | AC50 [3] 2.09 µM | AC50 [4] 1.66 µM | AC50 [6] 5.9 µM | IC50 [7] 3.32 µM | viability [11, 24] 95.9% | viability [11, 28] 95.7% | viability [11, 32] 94.4% | viability [11, 33] 97.5% | viability [11, 36] 93% | viability [11, 37] 96.8% | viability [11, 40] 87% | viability [11, 41] 97.6% | viability [11, 44] 66.6% | viability [11, 45] 73.9% | viability [11, 48] 51.6% | viability [11, 49] 59.1%
5790: cell count [8, 14]
7520: cell count [9]
-1.1: z-score [10, 17]
1.19: fold change [8, 13]
6370: cell count [8, 15]

CC(C)C[C@@H](N)[C@H](O)C(=O)N[C@H](C(=O)N[C@H](C(=O)N[C@@H](CC(=O)O)C(=O)O)C(C)C)C(C)C
inactive: outcome [1] | outcome [2] | outcome [3] | outcome [4] | outcome [5] | outcome [6] | outcome [7]

CC[C@@]1([C@@H]2O[C@@H]([C@H]3O[C@@](O)(CO)[C@H](C)C[C@@H]3C)C[C@@H]2C)CC[C@H]([C@]2(C)CC[C@]3(C[C@H](O)[C@@H](C)[C@@H]([C@@H](C)[C@@H](OC)[C@H](C)C(=O)O)O3)O2)O1
active: AC50 [1] 0.0574 µM | AC50 [2] 0.144 µM | AC50 [3] 0.456 µM | AC50 [4] 0.456 µM | AC50 [6] 0.288 µM

CN1N=C(N)c2cn([C@@H]3O[C@H](COP(=O)(O)O)[C@@H](O)[C@H]3O)c3ncnc1c23
active: AC50 [1] 0.417 µM | AC50 [2] 0.372 µM | AC50 [3] 1.66 µM | AC50 [4] 0.105 µM | AC50 [5] 0.132 µM

N#CCNC(=O)c1ccc(-c2ccnc(Nc3ccc(N4CCOCC4)cc3)n2)cc1
0.89: fold change [8, 13]
7330: cell count [9]
active: AC50 [1] 16.6 µM | AC50 [2] 20.9 µM | AC50 [3] 13.2 µM | AC50 [4] 16.6 µM | AC50 [6] 13.2 µM | IC50 [7] 18.6 µM | z-score [10, 16] 5.22 | viability [11, 29] 96.8% | viability [11, 33] 93.3% | viability [11, 36] 96.9% | viability [11, 37] 92.3% | viability [11, 40] 90.7% | viability [11, 41] 66.2% | viability [11, 44] 84.2% | viability [11, 45] 84.9% | viability [11, 46] 78.5% | viability [11, 48] 46.8% | viability [11, 49] 49%
-1.38: z-score [10, 17]
1150: cell count [8, 14]
-3.51: SSMD [9]
inactive: fold change [8, 12] 0.941 | plate-normalised HSF1 focus index [9] 0.876 | viability [11, 18] 109% | viability [11, 19] 113% | viability [11, 20] 105% | viability [11, 21] 104% | viability [11, 22] 103% | viability [11, 23] 108% | viability [11, 24] 105% | viability [11, 25] 103% | viability [11, 26] 110% | viability [11, 27] 117% | viability [11, 28] 106% | viability [11, 30] 109% | viability [11, 31] 104% | viability [11, 32] 103% | viability [11, 34] 122% | viability [11, 35] 116% | viability [11, 38] 108% | viability [11, 39] 105% | viability [11, 42] 120% | viability [11, 43] 101% | viability [11, 47] 109%
1230: cell count [8, 15]

O[C@@H](COc1cccc2ncccc12)CN1CCN(C2c3ccccc3[C@@H]3[C@H](c4ccccc42)C3(F)F)CC1 (stereo partly drawn)
active: AC50 [1] 20.9 µM | AC50 [2] 16.6 µM | AC50 [3] 23.5 µM | AC50 [4] 13.2 µM | AC50 [6] 23.5 µM | IC50 [7] 18.6 µM

O=C(Nc1ccccc1-c1cn2c(CN3CCNCC3)csc2n1)c1cnc2ccccc2n1
inactive: fold change [8, 12] 0.907 | plate-normalised HSF1 focus index [9] 0.795 | z-score [10, 16] -0.642 | viability [11, 18] 102% | viability [11, 19] 114% | viability [11, 20] 123% | viability [11, 21] 115% | viability [11, 22] 101% | viability [11, 23] 106% | viability [11, 24] 117% | viability [11, 25] 116% | viability [11, 26] 106% | viability [11, 27] 110% | viability [11, 28] 111% | viability [11, 29] 114% | viability [11, 30] 113% | viability [11, 31] 116%
0.327: z-score [10, 17]
6890: cell count [8, 15]
0.998: fold change [8, 13]
6160: cell count [9]
active: AC50 [1] 9.34 µM | AC50 [2] 8.33 µM | AC50 [3] 2.09 µM | AC50 [4] 3.32 µM | AC50 [5] 10.5 µM | AC50 [6] 3.72 µM | IC50 [7] 10.5 µM
-4.31: SSMD [9]
6250: cell count [8, 14]
